In paper PMC7862700, “An all-to-all approach to the identification of sequence-specific readers for epigenetic DNA modifications on cytosine” one finds binding signal data, which are given here for eight sequences.

Holding throughout (assay): DAPPL (digital affinity profiling via proximity ligation, sequencing); 10 mM Tris-HCl pH 7.5, 50 mM NaCl, 1 mM DTT, 4% glycerol, room temperature, 30 min; GST-TFs on glutathione beads, 16-mer random dsDNA library, 0.1% formaldehyde crosslink after washing; high values mean tight binding
Holding throughout (details): protein: recombinant; tags: N-terminal GST; dsDNA, one strand shown

The target of one test is T1, FLI1 (Homo sapiens, UniProt Q01543 1-452).
T1 sequence: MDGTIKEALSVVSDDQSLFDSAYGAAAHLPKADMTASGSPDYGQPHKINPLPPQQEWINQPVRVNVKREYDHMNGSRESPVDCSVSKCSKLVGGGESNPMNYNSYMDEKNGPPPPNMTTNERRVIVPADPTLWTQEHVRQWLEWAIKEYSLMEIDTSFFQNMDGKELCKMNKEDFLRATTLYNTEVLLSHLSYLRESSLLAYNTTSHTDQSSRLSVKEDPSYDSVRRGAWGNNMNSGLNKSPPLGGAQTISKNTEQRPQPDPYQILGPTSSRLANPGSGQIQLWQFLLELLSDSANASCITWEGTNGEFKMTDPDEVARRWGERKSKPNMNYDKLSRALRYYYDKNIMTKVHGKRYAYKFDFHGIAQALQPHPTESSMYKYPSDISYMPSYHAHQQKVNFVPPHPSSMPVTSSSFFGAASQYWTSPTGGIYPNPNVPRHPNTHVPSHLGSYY
In outline: (§1)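 Pools were built from human transcription factors expressed in yeast as GST fusions, captured on glutathione beads and DNA-barcoded, along with a tag-only sample. Incubation with 200 nmole of a 16-mer random double-stranded DNA library lasted 30 min at room temperature in Tris/NaCl/DTT/glycerol buffer, and was followed by washing, 0.1% formaldehyde crosslinking, proximity ligation, PCR amplification and Illumina NextSeq500 sequencing. Binding signal is the quotient of each hexamer's read frequency for a factor and its frequency for the tag-only sample.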

The target of a further test is T2, ELK1 (Homo sapiens, UniProt P19419 1-428).
T2 sequence: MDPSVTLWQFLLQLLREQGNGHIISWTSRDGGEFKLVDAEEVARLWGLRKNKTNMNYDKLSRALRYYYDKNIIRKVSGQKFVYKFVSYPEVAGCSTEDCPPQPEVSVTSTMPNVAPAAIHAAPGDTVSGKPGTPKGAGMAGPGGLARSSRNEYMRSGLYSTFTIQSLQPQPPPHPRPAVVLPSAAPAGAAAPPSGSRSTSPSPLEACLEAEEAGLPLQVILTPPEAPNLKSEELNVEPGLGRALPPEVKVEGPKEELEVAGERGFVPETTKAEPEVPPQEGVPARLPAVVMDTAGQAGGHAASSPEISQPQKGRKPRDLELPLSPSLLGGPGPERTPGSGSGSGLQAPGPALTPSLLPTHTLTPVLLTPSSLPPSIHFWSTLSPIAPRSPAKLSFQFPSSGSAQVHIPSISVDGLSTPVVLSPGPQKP
The method, boiled down:
as §1

The next test concerns the target T3, GABPA (Homo sapiens, UniProt Q06546 1-454).
T3 sequence: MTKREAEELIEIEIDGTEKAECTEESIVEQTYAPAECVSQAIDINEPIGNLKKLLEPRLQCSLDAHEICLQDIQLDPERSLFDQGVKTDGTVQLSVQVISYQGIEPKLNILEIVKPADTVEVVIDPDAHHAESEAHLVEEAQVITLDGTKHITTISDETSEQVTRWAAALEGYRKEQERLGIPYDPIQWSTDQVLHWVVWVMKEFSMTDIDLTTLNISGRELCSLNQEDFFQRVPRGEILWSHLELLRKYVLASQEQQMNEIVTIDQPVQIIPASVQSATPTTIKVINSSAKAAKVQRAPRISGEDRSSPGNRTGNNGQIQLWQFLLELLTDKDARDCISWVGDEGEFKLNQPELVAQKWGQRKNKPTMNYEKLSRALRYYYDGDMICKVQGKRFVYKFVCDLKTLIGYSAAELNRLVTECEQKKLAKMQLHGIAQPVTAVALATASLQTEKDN
In outline:
as §1

Another test addresses T4, ERG (Homo sapiens, UniProt P11308 1-479).
T4 sequence: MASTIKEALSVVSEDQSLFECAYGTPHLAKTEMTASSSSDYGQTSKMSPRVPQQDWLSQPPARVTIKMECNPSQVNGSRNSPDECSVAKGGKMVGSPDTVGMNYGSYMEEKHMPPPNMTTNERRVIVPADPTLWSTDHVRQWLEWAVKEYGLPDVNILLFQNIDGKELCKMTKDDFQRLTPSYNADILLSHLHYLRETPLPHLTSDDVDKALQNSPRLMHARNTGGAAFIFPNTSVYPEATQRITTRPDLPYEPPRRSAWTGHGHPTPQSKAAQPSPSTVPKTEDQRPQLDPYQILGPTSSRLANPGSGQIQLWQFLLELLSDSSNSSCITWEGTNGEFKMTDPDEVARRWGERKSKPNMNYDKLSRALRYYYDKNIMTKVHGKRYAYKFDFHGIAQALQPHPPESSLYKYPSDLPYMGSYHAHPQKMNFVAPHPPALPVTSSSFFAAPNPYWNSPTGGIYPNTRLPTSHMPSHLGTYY
The method, boiled down:
as §1

The next test concerns the target ELF1 (Homo sapiens, UniProt P32519 1-619). The method, boiled down: as §1
Another test addresses T5, EHF (Homo sapiens, UniProt Q9NZC4 1-300).
T5 sequence: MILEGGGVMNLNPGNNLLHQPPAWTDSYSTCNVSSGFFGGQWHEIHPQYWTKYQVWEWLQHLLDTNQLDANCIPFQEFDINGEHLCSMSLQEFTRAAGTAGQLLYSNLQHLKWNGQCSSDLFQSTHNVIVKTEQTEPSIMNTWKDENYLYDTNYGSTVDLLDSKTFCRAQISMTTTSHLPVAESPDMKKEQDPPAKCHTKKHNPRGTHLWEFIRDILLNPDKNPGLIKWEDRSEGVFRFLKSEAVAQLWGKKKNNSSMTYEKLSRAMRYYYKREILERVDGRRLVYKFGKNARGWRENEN
The method, boiled down: as §1

In test [1] the target is SPI1 (Homo sapiens, UniProt P17947 1-270). In outline: as §1
In the next test the target is SPIB (Homo sapiens, UniProt Q01892 1-262). The method, boiled down:
as §1

A further test deals with T6, ELK3 (Homo sapiens, UniProt P41970 1-407).
T6 sequence: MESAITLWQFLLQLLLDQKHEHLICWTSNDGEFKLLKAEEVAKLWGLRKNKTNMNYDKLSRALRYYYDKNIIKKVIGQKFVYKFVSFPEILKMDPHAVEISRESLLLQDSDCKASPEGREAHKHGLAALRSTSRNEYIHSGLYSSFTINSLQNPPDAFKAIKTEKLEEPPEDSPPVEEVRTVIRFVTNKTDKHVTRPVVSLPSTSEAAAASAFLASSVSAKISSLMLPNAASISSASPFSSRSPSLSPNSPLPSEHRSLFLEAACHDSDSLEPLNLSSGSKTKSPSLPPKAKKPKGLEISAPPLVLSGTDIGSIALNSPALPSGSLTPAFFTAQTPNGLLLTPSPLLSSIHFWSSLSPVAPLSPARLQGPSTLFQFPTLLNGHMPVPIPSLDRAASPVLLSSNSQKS
The method, boiled down: as §1

Test [2] deals with SPI1 (Homo sapiens, UniProt P17947 1-270). The method, boiled down:
as §1
This is another data set of the same source.

Chain of ELF1 (P32519 whole entry): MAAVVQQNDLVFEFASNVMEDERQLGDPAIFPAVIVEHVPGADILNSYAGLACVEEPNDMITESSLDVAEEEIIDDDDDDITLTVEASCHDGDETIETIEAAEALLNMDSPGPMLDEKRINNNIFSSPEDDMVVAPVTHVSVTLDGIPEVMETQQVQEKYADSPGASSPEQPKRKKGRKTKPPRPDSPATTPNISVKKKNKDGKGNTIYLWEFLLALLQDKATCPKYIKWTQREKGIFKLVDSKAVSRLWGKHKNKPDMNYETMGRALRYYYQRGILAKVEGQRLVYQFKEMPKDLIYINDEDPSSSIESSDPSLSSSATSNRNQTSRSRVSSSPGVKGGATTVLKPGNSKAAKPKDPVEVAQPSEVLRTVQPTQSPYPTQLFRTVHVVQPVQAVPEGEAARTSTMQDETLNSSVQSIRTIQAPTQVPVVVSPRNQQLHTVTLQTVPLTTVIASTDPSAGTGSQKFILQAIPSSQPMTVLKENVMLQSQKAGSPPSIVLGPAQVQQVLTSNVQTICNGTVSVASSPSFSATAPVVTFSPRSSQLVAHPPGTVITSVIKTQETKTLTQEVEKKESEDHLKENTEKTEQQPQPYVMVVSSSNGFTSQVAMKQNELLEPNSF
Chain of SPIB (Q01892 whole entry): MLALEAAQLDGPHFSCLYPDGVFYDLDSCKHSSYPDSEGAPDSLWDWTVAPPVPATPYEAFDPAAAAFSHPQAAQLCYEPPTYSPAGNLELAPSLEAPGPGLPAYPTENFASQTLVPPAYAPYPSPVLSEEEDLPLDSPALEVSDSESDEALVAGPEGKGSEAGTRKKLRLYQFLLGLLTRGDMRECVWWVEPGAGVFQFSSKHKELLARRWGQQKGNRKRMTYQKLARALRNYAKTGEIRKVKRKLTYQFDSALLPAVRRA

In the case of CTTTGA, the binding signal with FLI1 is 1.29 fold enrichment (6-mer frequency, TF over GST control); with ELK1, 1.22 fold enrichment (6-mer frequency, TF over GST control); in the test with GABPA, 1.26 fold enrichment (6-mer frequency, TF over GST control); with ERG, 1.26 fold enrichment (6-mer frequency, TF over GST control); with ELF1, 1.26 fold enrichment (6-mer frequency, TF over GST control); with EHF, 1.16 fold enrichment (6-mer frequency, TF over GST control). The binding signal with SPI1 [1] was 1.21 fold enrichment (6-mer frequency, TF over GST control); with SPIB, 1.24 fold enrichment (6-mer frequency, TF over GST control); with ELK3 it was 1.15 fold enrichment (6-mer frequency, TF over GST control).
On to ATTTCC, for which the binding signal with FLI1 is 3.94 fold enrichment (6-mer frequency, TF over GST control); with ELK1, 3.9 fold enrichment (6-mer frequency, TF over GST control); with GABPA, 3.59 fold enrichment (6-mer frequency, TF over GST control); with ERG, 5.18 fold enrichment (6-mer frequency, TF over GST control); in the test with ELF1, 3.51 fold enrichment (6-mer frequency, TF over GST control); with EHF, 4.16 fold enrichment (6-mer frequency, TF over GST control). In addition, the binding signal with SPI1 [2] is 3.71 fold enrichment (6-mer frequency, TF over GST control); in the test with SPIB, 4.18 fold enrichment (6-mer frequency, TF over GST control); with ELK3 it was 4.09 fold enrichment (6-mer frequency, TF over GST control).
In the case of TTTGCT, the binding signal in the test with FLI1 was 1.25 fold enrichment (6-mer frequency, TF over GST control); with ELK1, 1.17 fold enrichment (6-mer frequency, TF over GST control); in the test with GABPA, 1.29 fold enrichment (6-mer frequency, TF over GST control); in the test with ERG, 1.18 fold enrichment (6-mer frequency, TF over GST control); with ELF1, 1.21 fold enrichment (6-mer frequency, TF over GST control); in the test with EHF, 1.18 fold enrichment (6-mer frequency, TF over GST control). Further, the binding signal with SPI1 [1] is 1.21 fold enrichment (6-mer frequency, TF over GST control); in the test with SPIB, 1.24 fold enrichment (6-mer frequency, TF over GST control); with ELK3, 1.25 fold enrichment (6-mer frequency, TF over GST control).
In the case of TCCGGT, the binding signal was 3.61 fold enrichment (6-mer frequency, TF over GST control) with FLI1; 3.83 fold enrichment (6-mer frequency, TF over GST control) with ELK1; 3.5 fold enrichment (6-mer frequency, TF over GST control) in the test with GABPA; 4.63 fold enrichment (6-mer frequency, TF over GST control) with ERG; 3.46 fold enrichment (6-mer frequency, TF over GST control) with ELF1; 3.67 fold enrichment (6-mer frequency, TF over GST control) with EHF. Also, the binding signal with SPI1 [2] was 3.58 fold enrichment (6-mer frequency, TF over GST control); in the test with SPIB it was 3.58 fold enrichment (6-mer frequency, TF over GST control); with ELK3, 4.4 fold enrichment (6-mer frequency, TF over GST control).
On to CTTCCG, for which the binding signal was 7.32 fold enrichment (6-mer frequency, TF over GST control) in the test with FLI1; 8.14 fold enrichment (6-mer frequency, TF over GST control) with ELK1; 6.76 fold enrichment (6-mer frequency, TF over GST control) with GABPA; 8.96 fold enrichment (6-mer frequency, TF over GST control) with ERG; 7.37 fold enrichment (6-mer frequency, TF over GST control) with ELF1; 7.93 fold enrichment (6-mer frequency, TF over GST control) with EHF. For the same sequence, the binding signal in the test with SPI1 [2] is 9.8 fold enrichment (6-mer frequency, TF over GST control); with SPIB it was 7.71 fold enrichment (6-mer frequency, TF over GST control); with ELK3, 9.13 fold enrichment (6-mer frequency, TF over GST control).
For CCCGTT, the binding signal is 1.17 fold enrichment (6-mer frequency, TF over GST control) in the test with FLI1; 1.08 fold enrichment (6-mer frequency, TF over GST control) with ELK1; 1.21 fold enrichment (6-mer frequency, TF over GST control) with GABPA; 1.26 fold enrichment (6-mer frequency, TF over GST control) in the test with ERG; 1.12 fold enrichment (6-mer frequency, TF over GST control) with ELF1; 1.15 fold enrichment (6-mer frequency, TF over GST control) in the test with EHF. For the same sequence, the binding signal in the test with SPI1 [1] is 1.28 fold enrichment (6-mer frequency, TF over GST control); with SPIB, 1.19 fold enrichment (6-mer frequency, TF over GST control); with ELK3 it was 1.18 fold enrichment (6-mer frequency, TF over GST control).
As to CTCTGT, the binding signal with FLI1 was 1.5 fold enrichment (6-mer frequency, TF over GST control); with ELK1 it was 1.39 fold enrichment (6-mer frequency, TF over GST control); with GABPA it was 1.33 fold enrichment (6-mer frequency, TF over GST control); with ERG, 1.29 fold enrichment (6-mer frequency, TF over GST control); in the test with ELF1 it was 1.5 fold enrichment (6-mer frequency, TF over GST control); with EHF, 1.44 fold enrichment (6-mer frequency, TF over GST control). For the same sequence, the binding signal in the test with SPI1 [1] is 1.34 fold enrichment (6-mer frequency, TF over GST control); in the test with SPIB, 1.36 fold enrichment (6-mer frequency, TF over GST control); with ELK3, 1.19 fold enrichment (6-mer frequency, TF over GST control).
Turning to CTTCCT, the binding signal with FLI1 is 3.11 fold enrichment (6-mer frequency, TF over GST control); with ELK1, 2.94 fold enrichment (6-mer frequency, TF over GST control); with GABPA it was 2.95 fold enrichment (6-mer frequency, TF over GST control); in the test with ERG it was 3.65 fold enrichment (6-mer frequency, TF over GST control); with ELF1 it was 3.01 fold enrichment (6-mer frequency, TF over GST control); with EHF, 3.28 fold enrichment (6-mer frequency, TF over GST control). Further, the binding signal in the test with SPI1 [2] was 5.09 fold enrichment (6-mer frequency, TF over GST control); with SPIB it was 3.4 fold enrichment (6-mer frequency, TF over GST control); with ELK3, 3.04 fold enrichment (6-mer frequency, TF over GST control).
